Experimental data reported in PubChem BioAssay (NCATS).
Inconclusive results are not listed. Where a call stands in place of a potency, no number is given. Unmarked numbers belong to inactive results. Calls of active or inactive are those of the source. Calls come from the whole dose curve; as a rule, active = well fitted inhibition curve with a large enough effect; inconclusive = small, poorly fitted or top-dose-only effect; inactive = no such curve, though single readings can be large or run the other way.

tested on: Zika virus NS2B-NS3 protease (linked construct); assay: Primary screen NINDS Rhodamine qHTS for Zika virus inhibitors (AID 1347160); conditions: purified NS2B-NS3 protease, Rhodamine110 substrate fluorescence; series mostly up to 57.1 µM; note: nearly all actives have a fitted effect of over 55% in size
Method in brief: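 Single-chain NS2B-NS3 protease, 25 nM, pH 8.0; compounds preincubated 15 min. Activity: Rhodamine110 release from 1.5 microM substrate over 15 min, room temperature, data fitted to 4-parameter Hill.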

| SMILES | activity change, negative = inhibition | Potency |
| --- | --- | --- |
| CC(=O)O[C@@H]1C[C@]2(C)[C@@]3(CCC4[C@@]5(C)CC[C@H](O[C@@H]6O[C@H](C(=O)O)[C@@H](O)[C@H](OC7OC(CO)C(O)C(O)[C@H]7O[C@@H]7O[C@@H](C)[C@H](O)[C@@H](O)[C@H]7O[C@@H]7OC[C@](O)(CO)[C@H]7O)[C@H]6OC6OC(CO)C(O)C(O)C6O)C(C)(C)C5CC[C@]42C)OC[C@@]12CCC(C)(C)CC23 (stereo partly drawn) | -13.3% [at 10.7 µM] |  |
| CC(=O)OC[C@]12[C@H](OC(C)=O)C(=O)[C@@H]3[C@@H](O)[C@@]14O[C@@]3(C)COC(=O)c1cccnc1[C@@H](C)[C@H](C)C(=O)O[C@@H]([C@H](O)[C@@H]2OC(C)=O)[C@]4(C)O |  | inactive |
| N#Cc1ccc(-c2ccc(S(=O)(=O)Nc3cccc(N)n3)cc2)cc1 |  | inactive |
